Source: PubChem
This is one part of a sample in which hits are shown more often than they occur.
IL1B secr inh: inflammasome signaling inhibition, IL-1 beta readout; THP-1 LPS/ATP IL-1B secretion, AlphaLISA, 16 h; active compounds read low; activity change, % at 57.5 µM; actives 4.7% (n = 360,000); in the data active = activity change below about -50%; inconclusive = mostly about -30% to -49%
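Secreted IL-1B measured by AlphaLISA bead assay after 16 h compound exposure of THP-1 cells; compounds (final up to 57.5 uM) added 1 h before LPS (250 ng/mL) and ATP (1.25 mM) stimulation; lower signal means less secretion.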
DT40 TDP1 no CPT: qHTS for Inhibitors of human tyrosyl-DNA phosphodiesterase 1 (TDP1): qHTS in cells in absence of CPT; DT40 Tdp1-/- hTDP1 cells, no CPT, ATP luminescence, 48 h; Potency, µM (top dose mostly 46.2 µM), hits mostly inhibitors; actives 15% (n = 420,000); note: nearly all actives have a fitted effect of over 55% in size
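A cellular qHTS used chicken DT40 cells lacking endogenous Tdp1 but carrying stably transfected human TDP1. Compounds were applied without camptothecin, and cell growth kinetics were judged by ATP-dependent luminescence after ≥48 hr.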
TDP1 cell CPT: DT40-hTDP1 cell growth loss with CPT; chicken DT40 Tdp1-/-;hTDP1 cells + 20 nM CPT, ATP luminescence, 48 h; actives 12% (n = 420,000); AID 686979; Potency, µM (top dose mostly 46.2 µM), actives largely listed as inhibitors; note: nearly all actives have a fitted effect of over 55% in size
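Chicken DT40 Tdp1-/- cells stably complemented with human TDP1 were seeded at 400 cells/well in medium containing 20 nM camptothecin, exposed to pin-transferred compounds, and grown at 37 °C for at least 48 hr. Viability was read as ATP luminescence.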
12-LOX inh: blocks human arachidonate 12S-lipoxygenase. Potency, µM (top dose mostly 108 µM), usual class: inhibitors. purified 12hLO, xylenol orange hydroperoxide absorbance. actives 1.1% (n = 580,000). AID 1671190
Target sequence (P18054 whole entry, looked up): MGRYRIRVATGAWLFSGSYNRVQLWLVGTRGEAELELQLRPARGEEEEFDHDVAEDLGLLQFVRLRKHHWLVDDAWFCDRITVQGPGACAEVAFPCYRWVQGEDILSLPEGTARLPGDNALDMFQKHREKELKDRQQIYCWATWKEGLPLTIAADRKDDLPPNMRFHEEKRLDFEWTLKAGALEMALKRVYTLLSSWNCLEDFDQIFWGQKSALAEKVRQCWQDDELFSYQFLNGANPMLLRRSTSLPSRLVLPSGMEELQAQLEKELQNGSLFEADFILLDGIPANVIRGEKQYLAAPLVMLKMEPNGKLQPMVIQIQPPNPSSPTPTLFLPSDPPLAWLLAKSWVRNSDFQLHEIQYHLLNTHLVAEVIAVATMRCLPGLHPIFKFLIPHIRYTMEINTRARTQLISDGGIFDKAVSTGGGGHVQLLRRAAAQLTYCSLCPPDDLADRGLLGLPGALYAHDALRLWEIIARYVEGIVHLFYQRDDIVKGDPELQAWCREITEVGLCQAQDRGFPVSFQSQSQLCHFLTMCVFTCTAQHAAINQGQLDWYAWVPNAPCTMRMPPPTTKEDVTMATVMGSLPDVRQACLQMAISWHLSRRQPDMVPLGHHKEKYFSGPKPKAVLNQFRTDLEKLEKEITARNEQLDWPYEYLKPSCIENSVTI
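Purified human 12hLO (150 nM final) in 25 mM Hepes, 0.01% Triton X-100, pH 7.0 was preincubated 15 min at room temperature with compound. Then 40 uM arachidonic acid was added, 30 min. Hydroperoxide was read by Fe-XO absorbance ratio 573/405 nm.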
HT1080 IDH1KD tx: kills HT-1080 cells with IDH1 knockdown; HT-1080 IDH1 knockdown viability, ATP luminescence, 48 h; Potency, µM (top dose mostly 46.1 µM), most hits filed as cytotoxic; actives 2% (n = 360,000); AID 686971
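HT-1080-IDH1KD cells (IDH1 knocked down), 750/well in RPMI with 5% FBS, treated with compound 48 h at 37 degrees C. Viability by CellTiter-Glo luminescence, normalised to DMSO and no-cell wells; concentration-response curves classed.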
HT1080NT lethal: kills 2HG-producing HT-1080-NT fibrosarcoma cells | HT-1080-NT fibrosarcoma viability, CellTiter-Glo ATP luminescence, 48 h | Potency, µM (highest dose often 46.1 µM), hits mostly cytotoxic | actives 1.6% (n = 360,000) | AID 686970;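 note: NT is the 2HG producing partner of a matched IDH1 knockdown line; nearly all actives have a fitted effect of over 55% in size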
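Read-out is CellTiter-Glo luminescence after 10 minutes at room temperature, following 48 hours' compound treatment of HT-1080-NT cells (750 cells/well, RPMI, 5% FBS, 37 degrees C).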
A number is an active result. Unless noted, calls come from the whole dose curve; as a rule, active = well fitted curve in the direction sought with a large enough effect; inconclusive = small, poorly fitted or top-dose-only effect, or another doubt; inactive = no such curve, though single readings can be large; an effect the other way counts as inactive or inconclusive.

Screening COc1ccc(OC)c(NC(=O)c2cc(S(=O)(=O)NCCc3ccc(Cl)cc3)ccc2F)c1 returned DT40 TDP1 no CPT inconclusive, TDP1 cell CPT inconclusive and 12-LOX inh inactive.
`O=C(Cn1nc2n(c1=O)CCCCC2)NCc1ccccc1Br` gave 12-LOX inh inactive.
`Cc1nc(-c2ccc(NC(=O)c3ccccc3)cc2)cs1` gave IL1B secr inh inactive, DT40 TDP1 no CPT inconclusive, TDP1 cell CPT 18µM, 12-LOX inh inactive, HT1080 IDH1KD tx inconclusive and HT1080NT lethal inconclusive.
For COC(=O)c1ccc(CNC(=O)C2CCC(=O)N(CCc3ccccn3)C2)cc1 (configuration not stated) the results were IL1B secr inh inactive, DT40 TDP1 no CPT inactive, TDP1 cell CPT inactive, 12-LOX inh inactive, HT1080 IDH1KD tx inactive and HT1080NT lethal inactive.
`CC1CCN(c2ncnc3c2cnn3Cc2ccc(Cl)cc2)CC1` gave IL1B secr inh inactive, DT40 TDP1 no CPT 18µM, TDP1 cell CPT 18µM, 12-LOX inh inactive, HT1080 IDH1KD tx inactive and HT1080NT lethal inactive.
O=C(Nc1cccc(F)c1)N1CCN(C/C=C/c2ccccc2)CC1 was read as IL1B secr inh inactive, DT40 TDP1 no CPT inactive, TDP1 cell CPT inactive, 12-LOX inh inactive, HT1080 IDH1KD tx inactive and HT1080NT lethal inactive.
`COc1ccc(C(=O)N2CCc3ccc(C(=O)NCc4cccc(OC)c4)cc32)cc1` gave 12-LOX inh inactive.
CCCc1ccc(S(=O)(=O)N2C[C@@H](F)C[C@H]2C(=O)N2CCc3ccccc3C2)cc1 was read as 12-LOX inh inactive.
For COCCCN=Cc1c(-c2ccccc2)[nH]n(-c2nc3ccccc3s2)c1=O the results were IL1B secr inh inconclusive, DT40 TDP1 no CPT inconclusive, TDP1 cell CPT 26µM, 12-LOX inh inactive, HT1080 IDH1KD tx inactive and HT1080NT lethal inactive.
`CC1CCN(C(=O)c2ccc(S(=O)(=O)N3CCCC3)cc2)CC1` gave IL1B secr inh inactive, DT40 TDP1 no CPT inactive, TDP1 cell CPT inactive, 12-LOX inh inactive, HT1080 IDH1KD tx inactive and HT1080NT lethal inactive.
Screening CCN(CC)C(=O)[C@H]1C[C@H](CC(=O)NCc2ccc(OC)c(OC)c2)C(=O)N2CCc3c([nH]c4ccc(Cl)cc34)[C@]12C returned IL1B secr inh inactive, DT40 TDP1 no CPT 23µM, TDP1 cell CPT inconclusive, 12-LOX inh inactive, HT1080 IDH1KD tx inconclusive and HT1080NT lethal inconclusive.
Cc1ccc2nc(NC(=O)C(NS(=O)(=O)c3cccc4nsnc34)C(C)C)sc2c1 (configuration not stated) was read as IL1B secr inh inactive, DT40 TDP1 no CPT inconclusive, TDP1 cell CPT 29µM, 12-LOX inh inactive, HT1080 IDH1KD tx inactive and HT1080NT lethal inactive.
For CNCc1cccc(OC)c1OCc1ccc(Cl)cc1 the results were 12-LOX inh inactive.
Screening O=Cc1cn(CC(=O)Nc2ccccc2)c2ccccc12 returned IL1B secr inh inactive, DT40 TDP1 no CPT inconclusive, TDP1 cell CPT inconclusive, 12-LOX inh inconclusive, HT1080 IDH1KD tx inactive and HT1080NT lethal inactive.
`CC1=C[C@@H](CO)[C@H](C(C)C)C[C@H]1CC(=O)NCc1cc(F)cc(F)c1` gave 12-LOX inh inactive.
For Cc1ccc(N(CC(O)Cn2c3ccccc3c3ccccc32)S(C)(=O)=O)c(C)c1 (configuration not stated) the results were IL1B secr inh -72, DT40 TDP1 no CPT inconclusive, TDP1 cell CPT inconclusive, 12-LOX inh inactive, HT1080 IDH1KD tx inconclusive and HT1080NT lethal 18µM.
Screening COc1ccccc1-c1nnc(NC(=O)c2ccccc2F)o1 returned IL1B secr inh inactive, DT40 TDP1 no CPT inconclusive, TDP1 cell CPT inconclusive, 12-LOX inh inactive, HT1080 IDH1KD tx inactive and HT1080NT lethal inactive.
For COc1cccc(N2CCN(C(=O)C3CCCN(S(=O)(=O)c4cccc5nsnc45)C3)CC2)c1 (configuration not stated) the results were DT40 TDP1 no CPT 9.2µM, TDP1 cell CPT 9.2µM and 12-LOX inh inactive.
`O=C1NCCCCCCN(S(=O)(=O)c2ccc3c(c2)OCCO3)[C@H]2CCCC[C@@H]12` gave 12-LOX inh inactive.
CCC1(C)Cc2c(sc3c2c(=O)n(C)c2nnc(SCCc4ccccc4)n32)CO1 (configuration not stated) was read as IL1B secr inh inactive, DT40 TDP1 no CPT 23.1µM, TDP1 cell CPT inconclusive, 12-LOX inh inactive, HT1080 IDH1KD tx inactive and HT1080NT lethal inactive.
`CCn1c2c(n(C(C)=O)c1=O)C=C(C(=O)N1CCCC1)C(C)C(c1ccccc1)=C2` (configuration not stated) gave 12-LOX inh inactive.
Screening CCn1cc(C(=O)NCCC(C)C)c(=O)c2cc(F)c(N3CCN(C(=O)c4ccco4)CC3)cc21 returned IL1B secr inh inactive, DT40 TDP1 no CPT 18µM, TDP1 cell CPT 16µM, 12-LOX inh inactive, HT1080 IDH1KD tx inactive and HT1080NT lethal inactive.
`COc1ccc(N2CSC3=C(C#N)C(c4cccs4)CC(=O)N3C2)cc1` (configuration not stated) gave IL1B secr inh inactive, DT40 TDP1 no CPT inactive, TDP1 cell CPT inactive, 12-LOX inh inactive, HT1080 IDH1KD tx inactive and HT1080NT lethal inactive.
`CCCCCc1cc(=O)oc2c(C(CCN3CCCCC3)c3ccc4c(c3)OCO4)c(OC)cc(OC)c12` (configuration not stated) gave IL1B secr inh inactive, DT40 TDP1 no CPT inconclusive, TDP1 cell CPT 23µM, 12-LOX inh inactive, HT1080 IDH1KD tx inconclusive and HT1080NT lethal inconclusive.
For Cc1c(C(=O)N2C[C@@H](C(=O)O)[C@H](c3ccccc3)C2)sc2nc[nH]c(=O)c12 the results were 12-LOX inh inactive.
For Cn1nc(CC(=O)NCc2ccc(F)cc2)c2ccccc2c1=O the results were IL1B secr inh inactive, DT40 TDP1 no CPT 18µM, TDP1 cell CPT 13µM, 12-LOX inh inactive, HT1080 IDH1KD tx inactive and HT1080NT lethal inactive.
Screening Cn1c(=O)n(-c2ccc(C(C)(C)C#N)cc2)c2c3cc(-c4cnc5ccccc5c4)ccc3ncc21 returned DT40 TDP1 no CPT 0.05µM, TDP1 cell CPT 0.25µM and 12-LOX inh inactive.
For O=C(/C=C/c1ccccc1[N+](=O)[O-])Nc1cccc(S(=O)(=O)NC2=NCCCCC2)c1 the results were IL1B secr inh inactive, DT40 TDP1 no CPT 20.6µM, TDP1 cell CPT inconclusive, 12-LOX inh inactive, HT1080 IDH1KD tx inactive and HT1080NT lethal inactive.
